The values below come from PubChem BioAssay AID1211 (NMMLSC, 2008).

A number with no mark means an inactive call. Active and inactive are the calls of the source. The rule behind the calls is not given here.

Sequence of Estrogen receptor (Homo sapiens) (P03372 whole entry, looked up): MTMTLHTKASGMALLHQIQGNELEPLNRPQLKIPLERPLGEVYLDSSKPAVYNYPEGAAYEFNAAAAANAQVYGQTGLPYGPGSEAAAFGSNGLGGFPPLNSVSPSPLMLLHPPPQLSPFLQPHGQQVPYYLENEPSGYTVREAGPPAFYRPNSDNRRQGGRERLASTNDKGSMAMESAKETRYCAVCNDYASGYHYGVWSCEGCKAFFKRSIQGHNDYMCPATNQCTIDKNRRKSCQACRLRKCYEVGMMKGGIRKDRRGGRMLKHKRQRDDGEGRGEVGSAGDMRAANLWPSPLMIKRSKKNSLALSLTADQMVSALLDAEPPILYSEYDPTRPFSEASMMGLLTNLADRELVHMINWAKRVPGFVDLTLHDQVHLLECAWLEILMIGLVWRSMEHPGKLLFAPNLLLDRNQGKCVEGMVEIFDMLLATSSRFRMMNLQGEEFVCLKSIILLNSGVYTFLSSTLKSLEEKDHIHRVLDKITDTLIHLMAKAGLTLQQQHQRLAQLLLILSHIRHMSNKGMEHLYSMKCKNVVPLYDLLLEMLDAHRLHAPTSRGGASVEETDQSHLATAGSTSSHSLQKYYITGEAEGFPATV

This assay addresses Estrogen receptor (Homo sapiens) (UniProt P03372). In words: displacement of fluorescent estrogen from ERalpha – cell-based, Cos7 ERalpha-GFP, flow cytometry, primary screen (AID 1211).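 Note: 0% = DMSO vehicle wells and 100% = no E2-Alexa633 signal left.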 As to conditions: fluorescent ligand competition, at 10 µM, stronger effect = higher value.
Regarding `C=CCSC1=N/C(=C\C=C\c2ccco2)C(=O)S1`, the inhibition of ligand binding was 0%. For `O=C(O)C1Nc2c(O)cccc2C2C=CCC12` (stereo not drawn) the value was 6%; for `CC1(C)CC(=O)c2cn(-c3ccc(Cl)cc3)c(=N)c(C#N)c2C1`, 35%.

Regarding `Cc1csc(C(C#N)C(=O)c2ccncc2)n1` (stereo not drawn), the inhibition of ligand binding is 33%. `Cn1c(SCC(=O)N2c3ccccc3CCc3ccccc32)nnc1-c1cc2ccccc2cc1O`: the inhibition of ligand binding was 34%. Turning to `Cc1oc2ccc(OCC#N)cc2c1C(=O)OC(C)C`, the inhibition of ligand binding was 0%.

Take `CC(=O)OC1CC2(C)C(=O)CCC2C2CCc3cc(O)ccc3C12` (stereo not drawn): the inhibition of ligand binding was 23%. With `COc1cccc(C2NCCc3cc(OC)c(OC)cc32)c1` (stereo not drawn), the inhibition of ligand binding was 10%. For `CC(C)COc1ccc2c(c1)c1c3n2CCNC3CCC1` (stereo not drawn) the value was 22%; for `C=C1c2ccc(OC)cc2NC(=O)N1c1ccccc1`, 4%. Turning to `O=C(COC(=O)C1CC2C=CC1C2)NCc1ccco1` (stereo not drawn), the inhibition of ligand binding was 16%. For the compound `COc1ccc(CNC(=O)COC(=O)c2cc(-c3ccco3)nc3ccccc23)cc1`, the inhibition of ligand binding was 20%. `COc1cc([C@@H]2Nc3ccc(S(=O)(=O)Nc4ccccc4F)cc3[C@@H]3C=CC[C@@H]32)cc(OC)c1OC`: the inhibition of ligand binding was 5%. Then `O=C(O)c1ccc2c(c1)[C@@H]1C=CC[C@@H]1[C@H](c1ccccn1)N2`, with 81% (active). Then `CCCc1cc(=O)oc2c(C)c(OC3CCCCC3=O)ccc12` (stereo not drawn), with 0%; and `CC(=O)c1ccc(N2Cc3ccccc3C2)cc1`, with 8%; and `O=c1cc(-c2ccccc2Cl)oc2c(Br)ccc(O)c12`, with 27%. Regarding `COc1ccc(C(=O)N/N=C(\C)c2ccc3c(c2)C2C=CCC2C(c2ccccc2)N3)cc1` (stereo not drawn), the inhibition of ligand binding is 73% (active).

In the case of `Cc1sc2ncnc(SCC(=O)NC(=O)NCc3ccco3)c2c1C`, the inhibition of ligand binding was 19%. For `CCc1cc2c3c(c(=O)oc2cc1OCC(=O)O)CCCC3` the value was 10%; for `O=C(O)c1cc(Cl)c2c(c1)[C@@H]1C=CC[C@@H]1[C@H](c1ccc(S(=O)(=O)N3CCOCC3)cc1)N2`, 42%; for `CCCCOc1cc(OCCCC)c2c3c(c(=O)oc2c1)CCCC3`, 19%. As to `COc1cc([N+](=O)[O-])cc2c1NC(c1ccc(Br)cc1)C1CC=CC21` (stereo not drawn), the inhibition of ligand binding was 0%. For `CC1(C)Cc2[nH]c3ccccc3c2C(C)(C)N1` the value was 6%; for `O=c1c(C(c2ccc(O)cc2)c2c(O)nc3n(c2=O)CCS3)c(O)nc2n1CCS2`, 7%; for `CCOc1ccc(NS(=O)(=O)c2ccc3c(c2)[C@H]2C=CC[C@H]2[C@@H](c2ccc([N+](=O)[O-])cc2)N3)cc1`, 9%.

As for `CCOC(=O)C1=C(C)NC(=O)NC1c1ccco1` (stereo not drawn), the inhibition of ligand binding is 56%. Then `CC(=O)Oc1ccc(C2Nc3c(C(=O)O)ccc([N+](=O)[O-])c3C3C=CCC32)cc1` (stereo not drawn), with 85% (active).

In the case of `COc1cc(C2C(C#N)=C(N)Oc3cc(C)oc(=O)c32)cc2c1OCO2` (stereo not drawn), the inhibition of ligand binding was 9%. For `C=CCn1c(COc2ccccc2F)nnc1SCC(=O)NC(=O)NCc1ccco1` the value was 11%; for `Oc1ccc(-c2[nH]nc(-c3ccccc3)c2-c2nc3ccccc3[nH]2)cc1`, 33%; for `Nc1ccc2nc3n(c(=O)c2c1)CCC3`, 34%. Then `CC(=O)NC12CC3CC(C1)CC(C(=O)OCC(=O)Nc1ncc(Cl)c(C)c1Cl)(C3)C2`, with 21%.

In the case of `CCC(Oc1ccc2c3c(c(=O)oc2c1C)CCC3)C(=O)OC` (stereo not drawn), the inhibition of ligand binding was 15%. For `Cc1nn(-c2ccc(Cl)cc2)c2sc(C(=O)N3CCN(c4ccccn4)CC3)cc12` the value was 50%; for `Cc1c(O)ccc2c3c(c(=O)oc12)CCCC3`, 0%; for `CC(C)C1Nc2ccc(C(=O)O)cc2C2C=CCC21` (stereo not drawn), 36%. Then `COc1cc([N+](=O)[O-])cc2c1NC(c1ccccc1)C1CC=CC21` (stereo not drawn), with 0%.
